# RORg inh = qHTS for inhibitors of ROR gamma transcriptional activity; Potency, µM (doses to about 53.6 µM), for inactives: top-dose activity change, negative = inhibition, most hits filed as inhibitors; hit rate 5.4% among 310,000; Nuclear receptor ROR-gamma (Mus musculus), P51450; Drosophila S2 Gal4-RORgamma UAS-luciferase reporter, 20 h; further: potency means the concentration at half of the fitted maximal effect; nearly all actives have a fitted effect of over 60% in size
#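 In this cell-based reporter format, copper sulfate (700 uM final) drives Gal4–ROR gamma fusion expression from a metallothionein promoter in Drosophila Schneider cells; compounds preincubated 1 hr, reporter read after 20 hr at ambient temperature.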
# PKM2 activator = qHTS Assay for Activators of Human Muscle isoform 2 Pyruvate Kinase. Pyruvate kinase PKM (Homo sapiens), P14618. purified PKM2, Kinase-Glo ATP luminescence, activation; response scale: 0% is enzyme alone, no compound. Potency, µM (series often up to 57.5 µM), for inactives: top-dose activation, actives largely listed as activators. hit rate 0.34% among 260,000. AID 1631, 2009; further: potency means the concentration at half of the fitted maximal effect; nearly all actives have a fitted effect of over 55% in size
#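 Purified hPK-M2 (>95% pure) converted ADP (0.1 mM final) to ATP with 0.5 mM PEP in 50 mM imidazole pH7.2, KCl, MgCl2, Tween 20, BSA; 1 h at room temperature. ATP detected by Kinase-Glo luminescence.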
# Six1-Eya2 blk = qHTS Assay for Inhibitors of the Six1/Eya2 Interaction; Homeobox protein SIX1 (Homo sapiens) + Protein phosphatase EYA2 (Homo sapiens), …; AlphaScreen GST-Six1/His-Eya2 binding, biochemical; stronger effect = lower value; activity change, % (no concentration beside the values); hit rate 0.56% among 360,000; in the data active means activity change below about -65%; inconclusive means mostly about -30% to -63%
# Target sequence (O00167 whole entry, looked up): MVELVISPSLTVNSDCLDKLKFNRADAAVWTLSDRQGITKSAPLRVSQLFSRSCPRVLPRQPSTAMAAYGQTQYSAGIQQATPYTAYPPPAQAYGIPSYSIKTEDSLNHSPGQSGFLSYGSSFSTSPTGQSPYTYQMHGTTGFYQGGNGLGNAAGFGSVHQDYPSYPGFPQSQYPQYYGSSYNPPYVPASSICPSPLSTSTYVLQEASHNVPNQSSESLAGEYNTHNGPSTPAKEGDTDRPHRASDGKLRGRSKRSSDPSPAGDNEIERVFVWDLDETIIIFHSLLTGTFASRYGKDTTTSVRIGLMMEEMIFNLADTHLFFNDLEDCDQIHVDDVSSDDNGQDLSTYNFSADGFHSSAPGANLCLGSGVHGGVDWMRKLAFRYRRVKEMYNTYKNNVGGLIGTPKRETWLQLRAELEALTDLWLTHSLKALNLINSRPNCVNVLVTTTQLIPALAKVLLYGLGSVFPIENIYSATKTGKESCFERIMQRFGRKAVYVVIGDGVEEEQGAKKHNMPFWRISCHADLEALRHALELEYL
# Target sequence (Q15475 whole entry, looked up): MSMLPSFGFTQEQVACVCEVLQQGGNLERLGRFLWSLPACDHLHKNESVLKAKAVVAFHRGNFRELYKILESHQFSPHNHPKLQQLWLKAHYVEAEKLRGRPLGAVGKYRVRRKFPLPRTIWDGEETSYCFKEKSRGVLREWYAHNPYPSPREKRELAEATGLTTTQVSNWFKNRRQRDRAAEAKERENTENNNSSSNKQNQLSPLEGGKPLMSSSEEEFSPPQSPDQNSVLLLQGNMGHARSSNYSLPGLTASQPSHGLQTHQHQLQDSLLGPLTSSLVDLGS
#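 Compounds are tested against tagged Six1 and Eya2 proteins bridged by glutathione donor and nickel acceptor beads; after a one-hour incubation at 37 °C without light, AlphaScreen emission is recorded.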
# Gal4-VP16 FLuc = VP16 counterscreen qHTS for inhibitors of ROR gamma transcriptional activity; Drosophila S2 Gal4-VP16 UAS-luciferase, luminescence, 20 h; Potency, µM (series often up to 53.6 µM), inactives show top-dose activity, negative = inhibition, hits mostly inhibitors; hit rate 3.5% among 310,000;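 further: Gal4-VP16 expression switched on by copper sulfate through the metallothionein promoter; potency means the concentration at half of the fitted maximal effect; nearly all actives have a fitted effect of over 50% in size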
# CtBP-E1A inh = qHTS Assay for Inhibitors of the CtBP/E1A Interaction. CtBP / adenovirus E1A interaction (AlphaScreen). AlphaScreen GST-E1A/His-CtBP binding, 1536-well; stronger effect = lower value. activity change, % (test concentration not listed). hit rate 0.49% among 340,000; in the data active means activity change below about -65%; inconclusive means mostly about -30% to -63%
#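 Protein mix (5X: 125 nM each GST-E1A, His-CtBP) was incubated with pinned compound 2 h at 37 deg C in dark, in 50 mM Tris pH 8.0 buffer with 300 mM NaCl. Glutathione donor and nickel acceptor beads followed; AlphaScreen signal read after 1 h.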
# * hit, by the source's call; ? = inconclusive; . = not tested or not shown; [ ] = dose if it differs, or a comment. Hits are enriched below; roughly 5.6% of the tested compounds scored in any of these assays. Unless noted, the call rests on the fitted dose curve; in most records, active means well fitted curve in the direction sought with a large enough effect; inconclusive means small, poorly fitted or top-dose-only effect, or another doubt; inactive means no such curve, though single readings can be large; an effect the other way counts as inactive or inconclusive. On the % scale 0 is the no-effect control and ±100 the full control effect.
SMILES,RORg inh,PKM2 activator,Six1-Eya2 blk,Gal4-VP16 FLuc,CtBP-E1A inh
CCOc1ccc(NC(=S)NCCN2CCN(Cc3ccccc3)CC2)cc1,11µM*,-5%,-1,?,2
COCCn1c(=S)[nH]c2cc(OC)c(OC)cc2c1=O,?,24%,-9,?,-3
COC(=O)[C@@]12CCCCN1[C@H](c1ccc(-c3cccc(Cl)c3)cc1)[C@@H]1C(=O)N(C)C(=O)[C@@H]12,.,.,-3,.,2
Cc1cc(OCC(=O)N[C@@H](Cc2ccccc2)c2nc3ccccc3[nH]2)ccc1Cl,20µM*,5%,3,?,1
COc1ccccc1NC(=O)CSC1CC(=O)N(c2ccc3c(c2)OCO3)C1=O (stereo not drawn),5.6µM*,-1%,-3,5µM*,5
Oc1ccccc1-c1cc(-c2ccccc2Cl)[nH]n1,4.5µM*,-4%,11,?,7
CCOc1ccc(NC(=O)CCC(=O)NNC(=O)COc2ccccc2C)cc1,1%,-3%,6,-22%,.
CCCn1nc(C(=O)Nc2nc3ccccc3[nH]2)c2ccccc2c1=O,13µM*,5%,-6,20µM*,-13
COc1ccc(CNC(=S)NC(C)CCc2ccccc2)cc1 (stereo not drawn),3.2µM*,-4%,-2,14µM*,-4
N#C/C(=N/Nc1ccccc1[N+](=O)[O-])C(N)=S,5%,-6%,-12,-18%,-13
CCOC(=O)C1(C)NC(c2cccc(C)c2)C2C(=O)N(c3ccccc3)C(=O)C21 (stereo not drawn),-2%,5%,-1,2%,.
Cc1ccc(C(=O)NCC(c2ccc(F)cc2)N2CCOCC2)s1 (stereo not drawn),.,.,-7,.,0
COC(=O)/C=C1\N/C(=N\c2nc(C)cc(C)n2)N(c2ccc(C)c(C)c2)C1=O,11µM*,11%,12,?,7
COc1cc(NC(=S)Nc2ccccn2)cc(OC)c1OC,3.5µM*,-13%,0,22µM*,-2
O=C(COC(=O)c1ccccc1Br)NCCC1=CCCCC1,?,6%,23,-18%,-12
NC(=O)Oc1ccc(Cc2ccccc2)cc1,22%,.,.,5%,.
O=C(CSc1ccc(-c2ccccn2)nn1)NC1CCCC1,5%,-2%,-88*,-4%,-76*
COc1ccc(-c2nc(=S)[nH][nH]2)cc1,10µM*,-5%,-6,?,0
Cc1ccc(NC(=S)N2CCN(c3ncccn3)CC2)c(C)c1,35µM*,-4%,-7,?,-6
S=C(CN1CCCC1=S)NCCc1ccccc1,7.9µM*,0%,4,?,2
CC(=O)Oc1cccc(N2C(=O)c3ccc(C(=O)O)cc3C2=O)c1,-38%,-22%,-1,-7%,6
CCN(CC)CC#CCC(OC)(c1ccccc1)c1ccccc1,-23%,4%,7,-5%,2
O=C(c1nnsc1S(=O)c1ccc(Cl)cc1)N1CCOCC1 (stereo not drawn),1.1µM*,.,-3,3.5µM*,-6
O=C(Cn1nnc(-c2ccccc2)n1)N/N=C/c1cccc([N+](=O)[O-])c1,?,8%,0,7%,0
CCc1ccc(Nc2n[n+](-c3ccccc3)c(-c3cc(OC)c(OC)cc3Br)s2)cc1,10µM*,2%,-9,-26%,-1
SMILES,RORg inh,PKM2 activator,Six1-Eya2 blk,Gal4-VP16 FLuc,CtBP-E1A inh
CCOc1cc(C(=O)NCCN2C(=O)S/C(=C\c3cccnc3)C2=O)cc(OCC)c1OCC,18%,18µM*,-8,22%,.
CCN1C(=O)[C@@H]2[C@@H](c3ccc(-c4ccc(C(C)=O)cc4)c(OC)c3)N3CCCC[C@@]3(C(=O)OC)[C@@H]2C1=O,.,.,-1,.,1
O=C(NCCc1ccccc1Cl)C1CC(=O)N(C2CCCCC2)C1 (stereo not drawn),-3%,.,24,1%,5
O=C(NCCSCc1c(F)cccc1Cl)Nc1ccccc1,40%,.,8,27%,4
Oc1ccc(CN2CCCCC2)c2cccnc12,7.1µM*,3%,-91*,7.9µM*,-90*
CO/N=C(\CCC(=O)O)c1cccs1,-9%,0%,0,-10%,-5
Cn1cc(C=CC(=O)O)c2nccnc21,.,.,-5,.,-1
CN(Cc1nc(Cc2cccc(F)c2)no1)CC1CCOCC1,-2%,0%,-11,9%,0
CC(=O)c1cccc(NC(=O)C2Cc3c(-c4ccc5c(c4)OCO5)ccnc3O2)c1 (stereo not drawn),.,.,-17,.,-5
C=CCC[C@@H](CCCCC)OC(=O)/C=C/[C@@H](O)[C@H](O)C[C@@H](O)CC=C,.,.,15,.,-7
Oc1ccc(-c2nc(=S)[nH][nH]2)cc1,?,-39%,5,-12%,4
N#Cc1ccccc1OCC(=O)NC(=O)NCc1ccco1,22%,0%,2,-5%,8
O=S(=O)(Nc1cccc(CCc2ccccn2)c1)c1ccc2ccccc2c1,7.9µM*,9%,6,2.5µM*,2
O=C(CSc1ccc(-c2ccccn2)nn1)NCc1ccc(Cl)cc1,-24%,-3%,?,3%,-70*
C[C@@H](O)C(N)C(=O)O (stereo partly drawn),-10%,.,.,6%,.
C/C(=N\NC(=S)Nc1c(C)cccc1C)c1cc2ccccc2o1,1µM*,0%,-15,7.1µM*,.
Cc1ccc(N2C(=O)CC(NNC(=O)Cc3ccc(F)cc3)C2=O)cc1Cl (stereo not drawn),3%,5%,-1,-6%,.
O=C(N/N=C/c1ccc(OCc2ccccc2)cc1)c1ccncc1,13µM*,-2%,-2,-17%,.
Oc1c(C(Nc2nccs2)c2ccc(C(F)(F)F)cc2)ccc2cccnc12 (stereo not drawn),0.56µM*,-9%,?,1µM*,?

# Screening results (PubChem BioAssay)
